The full list was thinned out, with hits kept by preference.
Chlamy TAG: increases triacylglycerol in Chlamydomonas reinhardtii. AID 1159537. Chlamydomonas reinhardtii TAG, Nile Red fluorescence, 72 h. actives 0.84% (n = 44,000). calls only at 10 µM (by protocol); call rule not given here;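 further: hits raise Nile Red signal meaning more stored TAG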
* hit, by the source's call; i = inactive; + = active, no number.

SMILES	Chlamy TAG
COc1cccc(NC(=O)CCN2CCCCCC2)c1	i
Brc1ccc2ncnc(N3CCOCC3)c2c1	i
O=C(NC1CCC(NC(=O)c2ccc(F)cc2)CC1)c1ccc(F)cc1 (centres undefined)	i
CCOc1ccc(C(=O)Nc2ccc(I)cc2C)cc1	i
C=CCc1cc(C)ccc1OCCN1CCN(C)CC1	i
COc1ccccc1N1CCN(C2CCN(Cc3c[nH]c4ccccc34)CC2)CC1	i
O=C(NCCCO)c1ccc(Cl)cc1	i
Cc1ccc(C(=O)c2ccc(N3CCN(C(=O)c4cccs4)CC3)c(F)c2)cc1C	i
N#Cc1c(N)c(C#N)c(-c2ccco2)c2c1CCCC2	i
COc1cc(NC(=O)Nc2cccc(Cl)c2)c(OC)cc1Cl	i
Clc1ccc(N2CCN(Cc3ccsc3)CC2)cc1	+
CCC(C)c1ccccc1OCCCCN1CCCC1 (centres undefined)	+
O=C(Nc1ccc(Cl)cc1Cl)c1ccccc1	i
CCOc1ccc(NC(=O)C(C)C)c([N+](=O)[O-])c1	i
CC1CCCCC1NCc1ccc([N+](=O)[O-])cc1 (centres undefined)	i
Ic1ccc(OCCCN2CCOCC2)cc1	i
c1ccc(N2CCN(Cc3ccco3)CC2)cc1	i
CCOc1cc(C2CC(=O)NC(SCC(N)=O)=C2C#N)ccc1O (centres undefined)	i
Cc1ccc(OCC(O)CN2CCN(Cc3ccccc3)CC2)cc1C (centres undefined)	i
COc1ccccc1CC(=O)Nc1cccc(C(=O)Nc2ccccc2C(=O)O)c1	i
COc1cc(C(=O)N2CCN(Cc3ccccc3F)CC2)cc(OC)c1OC	i
Cc1cc2ncn(CC(O)COc3ccccc3C(=O)O)c2cc1C (centres undefined)	i
Cc1c(-c2ccc(Br)cc2)[n+](=O)c2c(n1[O-])CCC2	i
O=C(c1ccccc1)c1ccc(OCCCCn2ccnc2)cc1	+
CCOc1ccccc1NC(=O)c1ccc(I)cc1	i
SMILES	Chlamy TAG
O=C(O)C1CCCCN1S(=O)(=O)c1ccc(Br)cc1 (centres undefined)	i
C1=CC2CC1CC2CN1CCOCC1 (centres undefined)	i
O=C(Nc1ccccc1C(=O)NCCc1ccccc1)c1ccncc1	i
CC(=O)Nc1ccc(S(=O)(=O)Nc2cc([N+](=O)[O-])ccc2C)cc1	+
CC(C)c1ccc(C(=O)NCCc2ccccc2)cc1	i
O=C(NC1CCN(Cc2ccccc2)CC1)c1sc2ccccc2c1Cl	i
O=C(COc1ccc(Cl)cc1Br)NCCN1CCOCC1	i
O=C(NC1CCN(Cc2ccccc2)CC1)c1ccc(Cl)cc1Cl	+
COc1ccc(S(=O)(=O)n2nc(C)cc2C)cc1	i
C=CCNC(=O)COc1ccccc1	i
Cc1nnc(SCC(=O)Nc2ccc([N+](=O)[O-])cn2)s1	i
O=C(c1ccccc1)N1CCN(C(=O)c2ccc(Cl)cc2Cl)CC1	i
Cc1ccc(S(=O)(=O)N2CCCCCC2)cc1	i
Cc1cc(Cl)ccc1OCCN1CCNCC1	i
CN1CCC(N(C)Cc2cc(Cl)ccc2O)CC1	+
COc1ccc(NC(=O)CCc2ccc(C)o2)cc1	i
COc1ccc(CN2CCN(Cc3cc(OC)c(OC)cc3[N+](=O)[O-])CC2)cc1OC	i
COc1ccc(CNC2CCCC2)cc1OC	i
Nc1ccc(C(=O)Nc2ccc(Cl)cc2Cl)cc1	+
COc1ccc(CNC2CCSC2)cc1 (centres undefined)	+
CC(C)NCC(=O)NC12CC3CC(CC(C3)C1)C2	+
CCC(Oc1ccccc1)C(=O)Nc1nc(C)c(C(=O)N(C)C)s1 (centres undefined)	i
Cc1ccc(NC(=O)C(=O)NCC(C)O)cc1Cl (centres undefined)	i
O=C(Nc1ccc([N+](=O)[O-])cc1)c1c(F)c(F)c(F)c(F)c1F	+
Cc1ccccc1OCC(O)CN1CCN(CC(O)COc2ccccc2C)CC1 (centres undefined)	i
SMILES	Chlamy TAG
CC(=O)Nc1c(C)ccc(CNC(=O)COc2ccccc2C(=O)Nc2cc(C)cc(C)c2)c1C	i
O=C(Cc1ccc(Cl)cc1)Nc1nnc(Cc2ccc(Cl)cc2)s1	i
COc1cccc(N2CCN(Cc3ccco3)CC2)c1	i
NC(=O)C1CCN(C(=O)c2cccc(C#CC3(O)CCCCC3)c2)CC1	i
CCc1ccc(CN2CCC(C(=O)N(CC)Cc3ccccc3)CC2)cc1	+
COc1ccccc1N1CCN(C2CCN(Cc3ccc4c(c3)OCO4)CC2)CC1	i
O=[N+]([O-])c1ccc(O)c(CN2CCOCC2)c1	i
Cn1c(/C=C/c2ccc(F)cc2)nc2ccc(I)cc2c1=O	i
CC1(C)Oc2ccc(NC(=O)Cc3ccc(F)cc3)cc2O1	i
Cc1ccc(OCCCCN2CCCC2)c([N+](=O)[O-])c1	i
O=C(Nc1nnc(CCSCCc2nnc(NC(=O)c3ccco3)s2)s1)c1ccco1	i
CCC(=O)Nc1cccc(NC(=O)c2ccc([N+](=O)[O-])cc2)c1	i
CCc1ccc(OCCOCCN2CCOCC2)cc1	+
